The values below come from the supplement of paper PMC6555819.

The first experiment has as its system FXR:RXRa (NR concentration 270 nM, RXRa partner concentration 90 nM). Kind of experiment: PBM binding z-score (relative to random genomic background probes); higher = stronger binding; sequences stand for … in GC…GCGATTGACAGCGTAGAATGAAGG
In short, it runs like this:
(§1)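 Scanned fluorescence from custom Agilent 4×180K protein-binding microarrays was regression-normalized. Binding z-scores use random background probes as reference. Ligand-free nuclear receptor dimers were incubated on the arrays for 1 h and detected with antibodies against each partner (one per run).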
With CTACCAAAGTGAACAAGGTCGTTGATTACTATTC, the PBM binding z-score was 0.664.

Regarding GCTAGTTGCTCAGTAAAAGGTCACACACCGGTCG, the PBM binding z-score was 3.27.

Sequence TCTCGGGGGACACGAAAGGTCAGAGCTCGACATC displayed a PBM binding z-score of 4.5.

For the sequence AGTCAAAGTTCATCTAGGTAACGTAAGATATGCT, the PBM binding z-score is 6.73.

For the sequence ATATGTAGGTCACATCCGGGTCATTCAGGCTATG, the PBM binding z-score was 4.9.

For the sequence AGAATGAGGTTAAGAGCAGGGAAACAGAATACAT, the PBM binding z-score is 2.07.

Take GCTTACGGGTCAAAGGTTATAGCCTGAATAGAAT: the PBM binding z-score was found to be 7.79.

The sequence CAAGCTAGGTCACGAAAGGTCAAAGTCGAATGAC gave a PBM binding z-score of 7.45.

For the sequence TAGCCTATGTCATGGGCCAGTATACCACGCGAAC, the PBM binding z-score is -0.15.

CGTCCAAGGTCAGCAGGTCAGTGACAGCGACGTG showed a PBM binding z-score of 5.75.

For the sequence TCATATAGGTAAAGGTGAAAGTGGAACGATATGA, the PBM binding z-score stood at 0.702.

Sequence ATCTCAAGGTAACCAAGTTCAGTGAATGCCGAAC came in with a PBM binding z-score of 0.76.

On to CCTTACGGGTCAAGGTGATAGCACGGGTGGTACG, for which the PBM binding z-score was determined as 5.64.

As for ACAGACAGGTGAGTGAAGGTATCTCAGCTGGACG, the PBM binding z-score was -0.3.

Turning to CAAACTAGGTCAAAGGTCCAAGTCGAGCCAACCA, the PBM binding z-score was 5.12.

In turn, ATATGTAGGTTAAGGGTCAGTCAGGTTGGTTCGC displayed a PBM binding z-score of 3.7.

TCTGCTAGGTCAGTTGTTCAGCTAACGAGCTGCC: the PBM binding z-score came to 0.697.

In the case of AGTCAAAGTTCAGGAGGAGGTAACGTAAAGCACG, the PBM binding z-score came to 4.22.

CCTTGCAGGCCAATCTGGGTCACTCAAGGCTTGA had a PBM binding z-score of 0.555.

Sequence AGAACGAAGGCAATGAGTTGATAGCACGGGTGGC showed a PBM binding z-score of -0.744.

AGTCAAAGTTCACTAGGTAACGTGAGATTCAGCT came in with a PBM binding z-score of 4.64.

For GTACCAAGGTGAATTGGTCGTTGATGAGTAGGCG, the PBM binding z-score came to 0.321.

TCTGCTAGGTCAGTTCGTCAGCTAACGAGCTGCC yielded a PBM binding z-score of 0.654.

Regarding CCTACTGGGGCAAAAAGGTCATTGATGCCGATAA, the PBM binding z-score came out at 3.82.

TTACCAAGGTGAAAGGTAGTTGATGCACGCCTTG returned a PBM binding z-score of 0.796.

TCAGACAGGTGAAGGTAACTTAGGTACGCAGTCG came in with a PBM binding z-score of 1.16.

Take GCTGCTAGGTCAGGTGGGTCAGCTAACGGGTACG: the PBM binding z-score is 1.62.

With TAGCCTAGCTCATTGGGCCAGTATAGTACGCATC, the PBM binding z-score is -0.7.

AACACAGGGTCATCGTAGGCCAGAGTACGCACAG displayed a PBM binding z-score of 7.22.

As to GTACCAAGGTGGATAGGTCGTTGATGAGTAGGCG, the PBM binding z-score is -0.366.

ACTATTAGTTGAGACGAGGGTAACCGATAGGTTG registered a PBM binding z-score of 0.247.

In turn, CGTCAAAGTTCTACTAAGGTAACGTAAAGCACGC came in with a PBM binding z-score of 1.91.

In the case of CGTCCAAGGTCAGAGGTCAGTGAAGAGATGACGG, the PBM binding z-score is 6.67.

In turn, GCTATTAATTGAAAGGGCAACCGAATGATTCTCG returned a PBM binding z-score of 0.000102.

With GCATATAGGTAATACAAGGTGAACGTCCGATTGT, the PBM binding z-score stood at 0.337.

Turning to CGTGCAAGGTCATAGGAGGTCAGTGAAGACAGAT, the PBM binding z-score was found to be 7.84.

Sequence CAAACTAGGTCACCGGAAGGTCAAAGTCCGCATG had a PBM binding z-score of 6.27.

Take TAGGCTAGGTCATGGGCCAGTATACCACGCGAAC: the PBM binding z-score was determined as 4.91.

Sequence CGTCCAAGGTCAGAGAGGTCAGGGAATGCCGAGT came in with a PBM binding z-score of 6.63.

As for AGAATGACGTTATTAAGATCAGGGAATTGCGGTC, the PBM binding z-score is -0.71.

The next experiment has as its system LXRa:RXRa (NR concentration 270 nM, RXRa partner concentration 90 nM). The description is as above. An outline of the steps:
as §1
Consider CTACCAAAGTGAACAAGGTCGTTGATTACTATTC, for which the PBM binding z-score was found to be 0.808.

For the sequence GCTAGTTGCTCAGTAAAAGGTCACACACCGGTCG, the PBM binding z-score was 4.03.

Turning to TCTCGGGGGACACGAAAGGTCAGAGCTCGACATC, the PBM binding z-score is 5.39.

Sequence AGTCAAAGTTCATCTAGGTAACGTAAGATATGCT displayed a PBM binding z-score of 6.

With ATATGTAGGTCACATCCGGGTCATTCAGGCTATG, the PBM binding z-score was determined as 5.58.

With AGAATGAGGTTAAGAGCAGGGAAACAGAATACAT, the PBM binding z-score was determined as 1.9.

The sequence GCTTACGGGTCAAAGGTTATAGCCTGAATAGAAT gave a PBM binding z-score of 5.8.

Sequence CAAGCTAGGTCACGAAAGGTCAAAGTCGAATGAC displayed a PBM binding z-score of 8.14.

Regarding TAGCCTATGTCATGGGCCAGTATACCACGCGAAC, the PBM binding z-score is -0.356.

Sequence CGTCCAAGGTCAGCAGGTCAGTGACAGCGACGTG displayed a PBM binding z-score of 3.99.

In turn, TCATATAGGTAAAGGTGAAAGTGGAACGATATGA registered a PBM binding z-score of 1.31.

Consider ATCTCAAGGTAACCAAGTTCAGTGAATGCCGAAC, for which the PBM binding z-score is 1.12.

For CCTTACGGGTCAAGGTGATAGCACGGGTGGTACG, the PBM binding z-score came out at 3.5.

Consider ACAGACAGGTGAGTGAAGGTATCTCAGCTGGACG, for which the PBM binding z-score was -0.499.

In turn, CAAACTAGGTCAAAGGTCCAAGTCGAGCCAACCA had a PBM binding z-score of 4.21.

On to ATATGTAGGTTAAGGGTCAGTCAGGTTGGTTCGC, for which the PBM binding z-score came out at 3.26.

In the case of TCTGCTAGGTCAGTTGTTCAGCTAACGAGCTGCC, the PBM binding z-score amounted to 0.0799.

Turning to AGTCAAAGTTCAGGAGGAGGTAACGTAAAGCACG, the PBM binding z-score was 3.87.

CCTTGCAGGCCAATCTGGGTCACTCAAGGCTTGA gave a PBM binding z-score of 1.37.

AGAACGAAGGCAATGAGTTGATAGCACGGGTGGC registered a PBM binding z-score of -0.976.

AGTCAAAGTTCACTAGGTAACGTGAGATTCAGCT showed a PBM binding z-score of 4.79.

GTACCAAGGTGAATTGGTCGTTGATGAGTAGGCG returned a PBM binding z-score of 0.0311.

Take TCTGCTAGGTCAGTTCGTCAGCTAACGAGCTGCC: the PBM binding z-score was found to be 0.387.

In turn, CCTACTGGGGCAAAAAGGTCATTGATGCCGATAA displayed a PBM binding z-score of 4.34.

In the case of TTACCAAGGTGAAAGGTAGTTGATGCACGCCTTG, the PBM binding z-score came out at 0.851.

Turning to TCAGACAGGTGAAGGTAACTTAGGTACGCAGTCG, the PBM binding z-score is 2.01.

Sequence GCTGCTAGGTCAGGTGGGTCAGCTAACGGGTACG came in with a PBM binding z-score of 1.2.

Take TAGCCTAGCTCATTGGGCCAGTATAGTACGCATC: the PBM binding z-score was -0.917.

In turn, AACACAGGGTCATCGTAGGCCAGAGTACGCACAG gave a PBM binding z-score of 6.21.

As for GTACCAAGGTGGATAGGTCGTTGATGAGTAGGCG, the PBM binding z-score is -0.16.

For the sequence ACTATTAGTTGAGACGAGGGTAACCGATAGGTTG, the PBM binding z-score turned out to be 0.035.

For the sequence CGTCAAAGTTCTACTAAGGTAACGTAAAGCACGC, the PBM binding z-score is -0.151.

Consider CGTCCAAGGTCAGAGGTCAGTGAAGAGATGACGG, for which the PBM binding z-score was found to be 5.39.

The sequence GCTATTAATTGAAAGGGCAACCGAATGATTCTCG came in with a PBM binding z-score of 0.439.

Regarding GCATATAGGTAATACAAGGTGAACGTCCGATTGT, the PBM binding z-score is 1.82.

Consider CGTGCAAGGTCATAGGAGGTCAGTGAAGACAGAT, for which the PBM binding z-score was determined as 7.38.

On to CAAACTAGGTCACCGGAAGGTCAAAGTCCGCATG, for which the PBM binding z-score came to 6.15.

Take TAGGCTAGGTCATGGGCCAGTATACCACGCGAAC: the PBM binding z-score is 3.13.

Consider CGTCCAAGGTCAGAGAGGTCAGGGAATGCCGAGT, for which the PBM binding z-score came out at 5.17.

In turn, AGAATGACGTTATTAAGATCAGGGAATTGCGGTC yielded a PBM binding z-score of -0.589.
